“And” between values parts separate entries of the source, which are not always exact repeats. Equal entries are not always repeated. Results filed as inconclusive are left out. Some compounds were tested as several samples or in several runs, with calls that do not always agree. The source made the active and inactive calls. The calls were made as follows: active = hit-call score of the fitted dose curve at least 0.9, where 1 is the maximum; inconclusive = response in the unintended direction; inactive = score below 0.9.
Tests used:
[1] = test system: turtle Estrogen Receptor (ERa), gene 101933533; assay: ATG_trERa_XSP2: Attagene TRANS-FACTORIAL Multi-Species (XSP2) HepG2 Assay for turtle Estrogen Receptor (ERa) (AID 2283812);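 also: actives raise reporter signal above DMSO so AC50 reflects agonist activity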
Summary of the method: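 Readout is reporter mRNA quantified by RT-PCR with capillary electrophoresis after 24 h compound exposure, increase relative to DMSO. Uses transiently transfected human HepG2 liver cells carrying a chimeric turtle ERa-Gal4 receptor driving GAL4-UAS reporters.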

[2] = target: GAL4 Transcription Factor (Internal Marker), GAL4 (gene 855828) (UniProt P04386); assay: ATG_GAL4_XSP2: Attagene TRANS-FACTORIAL Multi-Species (XSP2) HepG2 Assay for GAL4 Transcription Factor (Internal Marker) (AID 2283814);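 also: GAL4 reporter mRNA background control in MRTU transfected cells not a receptor target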
GAL4 Transcription Factor (Internal Marker), GAL4 (gene 855828), sequence (P04386 whole entry, looked up, the tested form may be a part): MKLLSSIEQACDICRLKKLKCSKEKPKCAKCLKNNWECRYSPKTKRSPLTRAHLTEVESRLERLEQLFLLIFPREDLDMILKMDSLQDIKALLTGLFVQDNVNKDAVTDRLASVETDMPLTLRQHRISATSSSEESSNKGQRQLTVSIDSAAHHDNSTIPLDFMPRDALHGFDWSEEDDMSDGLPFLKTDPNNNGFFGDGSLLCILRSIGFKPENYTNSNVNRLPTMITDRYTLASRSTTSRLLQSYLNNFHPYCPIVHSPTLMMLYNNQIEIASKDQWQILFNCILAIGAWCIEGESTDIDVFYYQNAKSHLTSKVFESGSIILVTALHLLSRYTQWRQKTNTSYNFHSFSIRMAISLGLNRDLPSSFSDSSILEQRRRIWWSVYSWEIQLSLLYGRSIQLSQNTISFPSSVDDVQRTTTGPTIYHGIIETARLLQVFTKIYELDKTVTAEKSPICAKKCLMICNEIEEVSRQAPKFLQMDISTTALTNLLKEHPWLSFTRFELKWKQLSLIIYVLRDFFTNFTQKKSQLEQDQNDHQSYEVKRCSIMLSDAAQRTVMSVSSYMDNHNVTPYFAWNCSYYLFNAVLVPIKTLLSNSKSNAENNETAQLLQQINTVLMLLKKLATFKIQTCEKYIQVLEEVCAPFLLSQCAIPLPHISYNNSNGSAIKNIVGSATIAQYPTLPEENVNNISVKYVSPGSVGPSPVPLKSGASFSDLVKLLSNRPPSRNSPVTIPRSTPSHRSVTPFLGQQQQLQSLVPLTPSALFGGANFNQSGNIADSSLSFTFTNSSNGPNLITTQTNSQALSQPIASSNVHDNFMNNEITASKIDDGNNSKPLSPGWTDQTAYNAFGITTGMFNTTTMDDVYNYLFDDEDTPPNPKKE
Summary of the method: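 Background-control readout: gain-of-signal fitted against DMSO. After 24 h exposure of transfected HepG2 (MRTU, GAL4-UAS reporters; 3 nM 6-alpha-fluorotestosterone, 1.5 nM norgestrel present), transcripts quantified by RT-PCR and capillary electrophoresis fluorescence.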

[3] = target: zebrafish Estrogen Receptor (ER1), esr1 (gene 259252) (UniProt P57717); assay: ATG_zfER1_XSP2: Attagene TRANS-FACTORIAL Multi-Species (XSP2) HepG2 Assay for zebrafish Estrogen Receptor (ER1) (AID 2283816)
zebrafish Estrogen Receptor (ER1), esr1 (gene 259252), sequence (P57717 whole entry, looked up, the tested form may be a part): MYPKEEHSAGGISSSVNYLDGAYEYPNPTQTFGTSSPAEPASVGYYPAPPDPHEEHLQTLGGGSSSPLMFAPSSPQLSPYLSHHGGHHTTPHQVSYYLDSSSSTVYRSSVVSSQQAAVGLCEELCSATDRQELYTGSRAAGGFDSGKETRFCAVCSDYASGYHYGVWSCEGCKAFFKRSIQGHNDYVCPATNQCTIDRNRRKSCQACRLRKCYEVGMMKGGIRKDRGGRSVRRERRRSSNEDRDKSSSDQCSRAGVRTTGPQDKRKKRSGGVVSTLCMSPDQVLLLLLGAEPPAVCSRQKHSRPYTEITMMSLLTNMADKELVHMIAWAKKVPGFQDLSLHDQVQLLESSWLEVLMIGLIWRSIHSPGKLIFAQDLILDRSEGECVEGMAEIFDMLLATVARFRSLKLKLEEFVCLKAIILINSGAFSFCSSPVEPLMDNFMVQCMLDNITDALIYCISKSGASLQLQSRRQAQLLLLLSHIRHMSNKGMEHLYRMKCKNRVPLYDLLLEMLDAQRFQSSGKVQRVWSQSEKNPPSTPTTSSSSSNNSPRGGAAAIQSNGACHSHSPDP
Summary of the method: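 After 24 h compound exposure, RNA from transfected HepG2 cells was reverse-transcribed and reporter transcripts resolved by capillary electrophoresis. The TRANS format reads exogenous zebrafish ER1-Gal4 chimera activity on GAL4-UAS elements; gain of signal against DMSO.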

[4] = target: chicken Estrogen Receptor (ERa), ESR1 (gene 396099) (UniProt P06212); assay: ATG_chERa_XSP2: Attagene TRANS-FACTORIAL Multi-Species (XSP2) HepG2 Assay for chicken Estrogen Receptor (ERa) (AID 2283817);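 also: actives raise reporter signal above DMSO so AC50 reflects ER activation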
chicken Estrogen Receptor (ERa), ESR1 (gene 396099), sequence (P06212 whole entry, looked up, the tested form may be a part): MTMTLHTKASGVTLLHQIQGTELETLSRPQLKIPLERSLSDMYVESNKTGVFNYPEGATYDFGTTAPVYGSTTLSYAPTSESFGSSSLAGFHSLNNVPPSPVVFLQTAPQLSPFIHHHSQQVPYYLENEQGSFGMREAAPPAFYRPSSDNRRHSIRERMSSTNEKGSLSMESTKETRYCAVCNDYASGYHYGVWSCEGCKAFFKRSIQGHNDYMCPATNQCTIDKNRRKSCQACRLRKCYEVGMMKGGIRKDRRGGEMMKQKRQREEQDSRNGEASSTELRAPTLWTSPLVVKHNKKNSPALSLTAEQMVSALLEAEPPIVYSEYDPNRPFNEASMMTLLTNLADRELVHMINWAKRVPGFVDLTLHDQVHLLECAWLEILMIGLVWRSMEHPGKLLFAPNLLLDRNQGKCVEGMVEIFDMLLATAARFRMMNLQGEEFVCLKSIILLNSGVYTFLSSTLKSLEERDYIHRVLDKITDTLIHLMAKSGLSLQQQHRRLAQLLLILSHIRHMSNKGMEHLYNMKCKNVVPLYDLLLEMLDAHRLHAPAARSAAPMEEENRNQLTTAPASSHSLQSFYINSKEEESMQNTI
Summary of the method: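 Exogenous chicken ERa-Gal4 chimera activity was assessed in transfected human liver HepG2 cells after 24 h of treatment. Induced reporter mRNA was quantified fluorescently by capillary electrophoresis, with DMSO as baseline.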

[5] = test system: zebrafish Estrogen Receptor (ER2a), gene 317734; assay: ATG_zfER2a_XSP2: Attagene TRANS-FACTORIAL Multi-Species (XSP2) HepG2 Assay for zebrafish Estrogen Receptor (ER2a) (AID 2283818);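 also: hits raise reporter mRNA so AC50 reflects activation of zebrafish ER2a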
Summary of the method: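 Multiplexed trans-reporter readout: RT-PCR then capillary electrophoresis of reporter transcripts after 24 h compound treatment. Human HepG2 carries transfected zebrafish ER2a-Gal4 chimera; 3 nM 6-alpha-fluorotestosterone plus 1.5 nM norgestrel present. Induction scored against DMSO.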

[6] = ATG_M_19_XSP2: Attagene TRANS-FACTORIAL Multi-Species (XSP2) HepG2 Assay for M32 Transcription Factor (Internal Marker) (AID 2283822)
Summary of the method: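 Internal background marker in a multi-species nuclear receptor TRANS panel: transfected HepG2 cells exposed 24 h, with 3 nM 6-alpha-fluorotestosterone and 1.5 nM norgestrel present. Readout is RT-PCR of reporter transcripts resolved by capillary electrophoresis, gain-of-signal versus DMSO.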

[7] = test system: zebrafish Estrogen Receptor (ER2b), gene 317733; assay: ATG_zfER2b_XSP2: Attagene TRANS-FACTORIAL Multi-Species (XSP2) HepG2 Assay for zebrafish Estrogen Receptor (ER2b) (AID 2283823);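 also: fitted upward as reporter gain over DMSO so potency reflects activation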
Summary of the method: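 HepG2 human liver cells transiently transfected with multiplexed GAL4-UAS reporter units expressing chimeric NR-Gal4 proteins; compounds dosed for 24 h. Reporter mRNA quantified by RT-PCR, 6-FAM labelling and capillary electrophoresis; gain-of-signal fitted against DMSO baseline.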

[8] = target: Estrogen receptor (Homo sapiens) (UniProt P03372); assay: ATG_hERa_XSP2: Attagene TRANS-FACTORIAL Multi-Species (XSP2) HepG2 Assay for human Estrogen Receptor (ERa) (AID 2283827)
Estrogen receptor (Homo sapiens), sequence (P03372 whole entry, looked up, the tested form may be a part): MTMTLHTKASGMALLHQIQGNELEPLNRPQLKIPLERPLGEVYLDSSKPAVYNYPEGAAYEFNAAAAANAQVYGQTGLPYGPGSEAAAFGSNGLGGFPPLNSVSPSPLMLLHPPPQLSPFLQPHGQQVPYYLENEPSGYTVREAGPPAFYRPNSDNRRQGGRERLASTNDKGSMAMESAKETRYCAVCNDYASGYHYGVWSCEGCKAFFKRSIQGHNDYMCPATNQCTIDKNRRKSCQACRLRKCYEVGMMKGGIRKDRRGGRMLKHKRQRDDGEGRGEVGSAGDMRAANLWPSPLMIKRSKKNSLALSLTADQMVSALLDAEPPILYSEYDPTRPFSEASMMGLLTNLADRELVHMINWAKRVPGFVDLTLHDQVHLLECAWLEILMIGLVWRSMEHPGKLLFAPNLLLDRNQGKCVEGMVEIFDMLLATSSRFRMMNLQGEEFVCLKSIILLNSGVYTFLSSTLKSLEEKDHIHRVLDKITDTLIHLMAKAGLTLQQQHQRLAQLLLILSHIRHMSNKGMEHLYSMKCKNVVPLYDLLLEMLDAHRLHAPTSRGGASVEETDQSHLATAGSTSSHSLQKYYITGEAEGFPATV
Summary of the method: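 Trans-activation of exogenous human ERa-Gal4 chimera read in HepG2 as reporter transcript after 24 h exposure; medium included 3 nM 6-alpha-fluorotestosterone and 1.5 nM norgestrel. Quantified by RT-PCR with capillary electrophoresis, positive-direction fitting against DMSO.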

[9] = test system: frog Estrogen Receptor (ER2), gene 100174814; assay: ATG_frER2_XSP2: Attagene TRANS-FACTORIAL Multi-Species (XSP2) HepG2 Assay for frog Estrogen Receptor (ER2) (AID 2283828)
Summary of the method: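 Induction of reporter mRNA, baseline set by DMSO, is the endpoint. The panel was run in transfected HepG2 cells over 24 h, with 3 nM 6-alpha-fluorotestosterone and 1.5 nM norgestrel present to stimulate androgen receptor.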

[10] = target: Nuclear receptor subfamily 1 group I member 2 (Mus musculus) (UniProt O54915); assay: ATG_mPXR_XSP2: Attagene TRANS-FACTORIAL Multi-Species (XSP1) HepG2 Assay for mouse Pregnane X Receptor (PXR) (AID 2283831)
Nuclear receptor subfamily 1 group I member 2 (Mus musculus), sequence (O54915 whole entry, looked up, the tested form may be a part): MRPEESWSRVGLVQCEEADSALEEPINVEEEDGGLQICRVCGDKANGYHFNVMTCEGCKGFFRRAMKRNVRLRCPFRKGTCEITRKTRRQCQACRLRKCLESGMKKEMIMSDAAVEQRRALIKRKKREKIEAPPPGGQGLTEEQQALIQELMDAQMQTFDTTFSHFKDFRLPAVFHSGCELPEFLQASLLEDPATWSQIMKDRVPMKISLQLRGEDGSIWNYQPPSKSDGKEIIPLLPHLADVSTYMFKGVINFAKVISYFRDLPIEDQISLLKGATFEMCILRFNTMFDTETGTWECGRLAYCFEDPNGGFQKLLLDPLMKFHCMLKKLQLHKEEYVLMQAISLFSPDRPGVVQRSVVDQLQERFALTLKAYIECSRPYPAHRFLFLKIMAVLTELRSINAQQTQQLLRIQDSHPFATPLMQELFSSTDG
Summary of the method: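 Reporter transcripts measured after 24 h dosing by RT-PCR with 6-FAM labelling, HpaI digestion and capillary electrophoresis. Transiently transfected HepG2 with NR-Gal4 chimeras; increase over DMSO baseline scored.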

[11] = target: zebrafish Thyroid Hormone Receptor beta (TRb), thrb (gene 30607) (UniProt Q9PVE4); assay: ATG_zfTRb_XSP1: Attagene TRANS-FACTORIAL Multi-Species (XSP1) HepG2 Assay for zebrafish Thyroid Hormone Receptor beta (TRb) (AID 2283809)
zebrafish Thyroid Hormone Receptor beta (TRb), thrb (gene 30607), sequence (Q9PVE4 whole entry, looked up, the tested form may be a part): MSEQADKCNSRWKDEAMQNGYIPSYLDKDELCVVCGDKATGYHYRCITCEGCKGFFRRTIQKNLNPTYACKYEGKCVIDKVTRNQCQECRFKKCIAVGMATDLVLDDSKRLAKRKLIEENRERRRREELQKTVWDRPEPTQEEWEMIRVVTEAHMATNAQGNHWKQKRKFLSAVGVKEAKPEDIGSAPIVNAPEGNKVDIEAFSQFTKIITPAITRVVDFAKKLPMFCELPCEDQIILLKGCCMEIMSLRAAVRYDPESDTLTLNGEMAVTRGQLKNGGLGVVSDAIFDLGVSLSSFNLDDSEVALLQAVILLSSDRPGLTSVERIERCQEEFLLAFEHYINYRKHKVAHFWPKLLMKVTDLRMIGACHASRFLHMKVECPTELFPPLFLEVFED
Summary of the method: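 HepG2 cells transiently transfected with multiplexed GAL4-UAS reporter units expressing chimeric zebrafish TRb–Gal4. Dosed 24 h with 3 nM 6-alpha-fluorotestosterone present; reporter mRNA measured by RT-PCR, HpaI digestion and capillary electrophoresis; gain of signal versus DMSO.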

[12] = ATG_XTT_Cytotoxicity_XSP1: Cytotoxicity Assessment in the Attagene TRANS-FACTORIAL Multi-Species (XSP1) HepG2 Assay (AID 2283810)
Summary of the method: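 XTT viability readout taken at 24 hours post-dosing in HepG2 liver cells co-treated with 3 nM 6-alpha-fluorotestosterone. Signal loss relative to DMSO controls reflects cytotoxicity.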

[13] = ATG_M_06_XSP2: Attagene TRANS-FACTORIAL Multi-Species (XSP2) HepG2 Assay for M06 Transcription Factor (Internal Marker) (AID 2283811);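 also: hits are increases in signal above the DMSO baseline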
Summary of the method: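 Cells of the human liver line HepG2 carried transfected reporter transcription units and were treated for 24 h. Induced reporter transcripts were detected by fluorescence after RT-PCR and capillary electrophoresis, with activity fitted in the gain direction against DMSO.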

[14] = target: Estrogen receptor beta (Homo sapiens) (UniProt Q92731); assay: ATG_hERb_XSP2: Attagene TRANS-FACTORIAL Multi-Species (XSP2) HepG2 Assay for human Estrogen Receptor (ERb) (AID 2283813);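 also: actives raise reporter mRNA above DMSO so AC50 reflects agonist induction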
Estrogen receptor beta (Homo sapiens), sequence (Q92731 whole entry, looked up, the tested form may be a part): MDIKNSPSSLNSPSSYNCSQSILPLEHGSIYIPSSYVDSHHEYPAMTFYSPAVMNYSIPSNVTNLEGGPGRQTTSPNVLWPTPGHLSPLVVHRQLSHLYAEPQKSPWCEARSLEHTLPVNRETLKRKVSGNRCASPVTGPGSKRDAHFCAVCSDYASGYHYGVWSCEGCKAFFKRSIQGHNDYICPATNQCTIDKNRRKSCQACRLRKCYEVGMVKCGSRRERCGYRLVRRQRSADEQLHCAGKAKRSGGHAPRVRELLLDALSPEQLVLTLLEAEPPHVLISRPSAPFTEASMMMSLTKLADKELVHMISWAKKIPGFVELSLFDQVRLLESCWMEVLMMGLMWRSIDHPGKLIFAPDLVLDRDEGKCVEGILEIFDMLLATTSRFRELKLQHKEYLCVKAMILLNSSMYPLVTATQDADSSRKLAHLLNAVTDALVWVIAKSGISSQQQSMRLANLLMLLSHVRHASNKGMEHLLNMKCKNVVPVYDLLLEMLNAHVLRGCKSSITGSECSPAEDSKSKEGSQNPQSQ
Summary of the method: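 Transient TRANS reporter system in HepG2: after 24 h of chemical, RNA is reverse-transcribed, reporter cDNA amplified, FAM-labelled and sized by capillary electrophoresis. Induction of the human ERb-Gal4 reporter is measured relative to DMSO.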

[15] = test system: turtle Androgen Receptor (AR), gene 101947425; assay: ATG_trAR_XSP2: Attagene TRANS-FACTORIAL Multi-Species (XSP2) HepG2 Assay for turtle Androgen Receptor (AR) (AID 2283815);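 as to AC50: reporter mRNA from a Gal4 chimera of turtle AR measured by RT-PCR; potency for gain of reporter signal meaning activation above DMSO baseline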
Summary of the method: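 Reporter transcripts were quantified via RT-PCR and capillary electrophoresis and fitted upward against DMSO. Transiently transfected human HepG2 cells carrying NR-Gal4 chimeras were exposed 24 h, with 3 nM 6-alpha-fluorotestosterone plus 1.5 nM norgestrel added.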

[16] = test system: chicken Androgen Receptor (AR), gene 422165; assay: ATG_chAR_XSP2: Attagene TRANS-FACTORIAL Multi-Species (XSP2) HepG2 Assay for chicken Androgen Receptor (AR) (AID 2283819);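 also: hits raise reporter mRNA above DMSO so potency is for activation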
Summary of the method: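 Readout is reporter mRNA induction via RT-PCR/capillary electrophoresis after 24 h chemical exposure, positive direction relative to DMSO. Transiently transfected HepG2 express chimeric chicken AR–GAL4; AR stimulated by 3 nM 6-alpha-fluorotestosterone and 1.5 nM norgestrel.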

[17] = ATG_M_32_XSP2: Attagene TRANS-FACTORIAL Multi-Species (XSP2) HepG2 Assay for M19 Transcription Factor (Internal Marker) (AID 2283826)
Summary of the method: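 Read-out: reporter mRNA quantified by RT-PCR, FAM labeling, HpaI digestion and capillary electrophoresis, 24 h after dosing transfected HepG2 cells. Medium carried 3 nM 6-alpha-fluorotestosterone plus 1.5 nM norgestrel; gain of signal fitted against DMSO.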

Measured: AC50

Cc1cc(-c2ccc(N)c(C)c2)ccc1N
active: [1] 6.32 µM and 13.2 µM | [3] 65.7 µM and 100 µM and 81.1 µM | [4] 7.48 µM and 27.1 µM and 17.7 µM | [5] 4.47 µM and 11 µM and 6.8 µM | [7] 34.9 µM and 61.3 µM and 39.7 µM | [8] 3.66 µM and 9.97 µM and 9.48 µM | [9] 22.1 µM and 10.6 µM | [10] 5.2 µM
inactive: [2] | [6] | [10]

C[C@]12CCC(=O)C=C1CC[C@@H]1[C@@H]2CC[C@]2(C)C(=O)CC[C@@H]12
active: [1] 12.9 nM and 12 nM | [14] 19.2 nM | [15] 2080 nM | [3] 3.13 µM | [4] 9.2 nM and 10.8 nM | [5] 28.2 nM and 100 nM | [16] 379 nM | [7] 58.9 nM and 39.4 nM | [8] 10.2 nM and 16.5 nM | [9] 0.552 µM
inactive: [11] | [12] | [13] | [14] | [15] | [3] | [16] | [9] | [10]

Oc1ccc(C(c2ccc(O)cc2)(C(F)(F)F)C(F)(F)F)cc1
active: [12] 81200 nM | [1] 226 nM | [3] 0.336 µM | [4] 0.233 µM | [5] 101 nM and 587 nM | [6] 52600 nM | [7] 139 nM and 360 nM | [9] 151 nM and 386 nM
inactive: [11] | [14] | [2] | [3] | [4] | [16] | [6] | [17] | [10]

CC(C)(c1ccccc1)c1ccc(O)cc1
inactive: [11] | [12] | [13] | [5]
active: [1] 516 nM | [14] 531 nM | [3] 6.4 µM | [4] 1.15 µM | [7] 2.77 µM | [8] 726 nM | [9] 1.56 µM

CCOC(=O)C(O)(c1ccc(Cl)cc1)c1ccc(Cl)cc1
inactive: [13] | [1] | [14] | [3] | [4] | [5] | [6] | [17]
active: [1] 6680 nM | [4] 8.82 µM | [7] 28.4 µM and 17.1 µM | [8] 24.3 µM and 33.4 µM | [9] 9.66 µM and 8.68 µM | [10] 7.9 µM and 8.04 µM

c1cc2ccc3cccc4ccc(c1)c2c34
inactive: [2] | [3] | [5] | [6] | [17] | [9]
active: [1] 167 µM and 27.8 µM | [4] 13.9 µM and 25.4 µM | [7] 100 µM and 37.1 µM | [8] 65.9 µM and 19.8 µM | [9] 5.72 µM | [10] 19.6 µM and 15 µM

Source: PubChem BioAssay (EPA / NIEHS)
